Laboratory results: PubChem BioAssay (NCI)
“And” between values parts separate entries of the source, which are not always exact repeats. Identical values can stand only once. About 83,000 compounds went through this panel and 20% of them were active in at least one assay; those are over-represented in the sample as a whole.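 Method: cells in 96-well plates; compound added at one concentration; 48 h incubation; percent growth measured; values under 10 scored active.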 The source made the active and inactive calls.

Experiments:
Experiment in all cases: NCI-60 one-dose screen, 48 h (100 = growth as untreated, 0 = no growth, -100 = all killed)
[1] = test system: EKVX NSCLC; conditions: 10 µM
[2] = test system: SN12C renal; conditions: 10 µM
[3] = test system: UO-31 renal; conditions: 10 µM
[4] = test system: TK-10 renal; conditions: 10 µM
[5] = test system: ACHN renal; conditions: 10 µM
[6] = test system: CAKI-1 renal; conditions: 10 µM
[7] = test system: CCRF-CEM leukemia; conditions: 10 µM
[8] = test system: MOLT-4 leukemia; conditions: 10 µM
[9] = test system: SR leukemia; conditions: 10 µM unless noted
[10] = test system: RPMI-8226 leukemia; conditions: 10 µM
[11] = test system: OVCAR-8 ovarian; conditions: 10 µM
[12] = test system: OVCAR-4 ovarian; conditions: 10 µM
[13] = test system: SK-OV-3 ovarian; conditions: 10 µM
[14] = test system: IGROV1 ovarian; conditions: 10 µM
[15] = test system: OVCAR-3 ovarian; conditions: 10 µM
[16] = test system: HS 578T breast; conditions: 10 µM
[17] = test system: A498 renal; conditions: 10 µM
[18] = test system: NCI/ADR-RES ovarian; conditions: 10 µM
[19] = test system: OVCAR-5 ovarian; conditions: 10 µM

| Compound | growth [1] | growth [2] | growth [3] | growth [4] | growth [5] | growth [6] | growth [7] | growth [8] | growth [9] | growth [10] | growth [11] | growth [12] | growth [13] | growth [14] | growth [15] | growth [16] | growth [17] | growth [18] | growth [19] |
| --- | --- | --- | --- | --- | --- | --- | --- | --- | --- | --- | --- | --- | --- | --- | --- | --- | --- | --- | --- |
| O=C1NC(=O)c2cc([N+](=O)[O-])ccc21 | 103% (inactive) | 101% (inactive) | 85.5% (inactive) | 99.3% (inactive) | 103% (inactive) | 86.4% (inactive) | 45.3% (inactive) | 96.9% (inactive) | 95.3% (inactive) | 71.2% (inactive) | 94.4% (inactive) | 117% (inactive) | 105% (inactive) | 103% (inactive) | 110% (inactive) | 127% (inactive) |  |  |  |
| NC1=C(Cl)C(=O)c2ccccc2C1=O | 107% (inactive) | 62.5% (inactive) | 84.3% (inactive) | 120% (inactive) | 76.8% (inactive) | 89.5% (inactive) | 46% (inactive) | 56.1% (inactive) | 46.4% (inactive) | 55.7% (inactive) |  | 72.3% (inactive) | 108% (inactive) | 67.7% (inactive) | 12.3% (inactive) | 14.5% (inactive) | 104% (inactive) | 80.4% (inactive) |  |
| CC1=CC(C)=Nc2ccc(Cl)cc2N1 | 108% (inactive) | 104% (inactive) | 85.9% (inactive) | 117% (inactive) | 105% (inactive) | 89.8% (inactive) | 93.9% (inactive) | 97.5% (inactive) | 91.1% (inactive) | 102% (inactive) |  | 110% (inactive) | 98.7% (inactive) | 103% (inactive) | 102% (inactive) | 104% (inactive) |  |  |  |
| CCCCCCCCCCCCSC(=NC)NC | 71.1% (inactive) | 39.4% (inactive) and 60.4% (inactive) | 35.2% (inactive) and 49.6% (inactive) | 62.1% (inactive) and 71.2% (inactive) | 43% (inactive) and 86.4% (inactive) | 45.8% (inactive) and 73.6% (inactive) | 23.7% (inactive) | 1.27% (active) and 19.1% (inactive) | -4.45% (active) and -23.7% (active) | -6.03% (active) and 23.3% (inactive) | 62.1% (inactive) and 82% (inactive) | 31.3% (inactive) and 71.2% (inactive) | 51% (inactive) and 79.1% (inactive) | 20.3% (inactive) and 66.7% (inactive) | 36.8% (inactive) and 71.7% (inactive) | 81.4% (inactive) and 93.2% (inactive) |  |  | 57.5% (inactive) and 84.1% (inactive) |
| CC(=O)OCC(OC(C)=O)C(OC(C)=O)C(OC(C)=O)C(OC(C)=O)C(/C=N/Nc1ccccc1)=N/Nc1ccccc1 (centres undefined) | 60% (inactive) | 78.7% (inactive) | 48.6% (inactive) | 91.2% (inactive) | 56.2% (inactive) | 72.6% (inactive) | 17.5% (inactive) | 30.6% (inactive) | 2.05% (active) | 60.6% (inactive) |  | 82.6% (inactive) | 85.5% (inactive) | 60.1% (inactive) | 71.8% (inactive) | 73% (inactive) |  | 72.4% (inactive) |  |
| Cc1nc(N=C(N)N)nc2ccc3ccccc3c12 |  | -22.6% (active) | 5.39% (active) | 3.86% (active) | 15.1% (inactive) | 75.2% (inactive) | -25.9% (active) | -28.2% (active) |  | 34.9% (inactive) |  | -3.65% (active) | -5.35% (active) | 7.89% (active) | -32.7% (active) | 3.6% (active) |  | 67.6% (inactive) |  |
| COc1c(O)cc2oc3cc(O)c(CC=C(C)C)c(O)c3c(=O)c2c1CC=C(C)C | 54% (inactive) | 51.5% (inactive) | 49.3% (inactive) | 89.1% (inactive) | 58.8% (inactive) | 56.2% (inactive) | 47.8% (inactive) | 42.3% (inactive) | 7.13% (active) | 49.9% (inactive) |  | 82.2% (inactive) | 89% (inactive) | 75% (inactive) | 46.1% (inactive) | 73.3% (inactive) |  | 38.6% (inactive) |  |
| CN(C)C(=S)SC(=S)N(C)C |  | 101% (inactive) and 103% (inactive) | 91.2% (inactive) and 79.1% (inactive) | 113% (inactive) and 112% (inactive) | 101% (inactive) and 107% (inactive) | 104% (inactive) and 103% (inactive) | 80.6% (inactive) and 71.3% (inactive) | 92.4% (inactive) and 85% (inactive) | 42.6% (inactive) and 52.1% (inactive) | 62.7% (inactive) |  | 72.9% (inactive) and 32.9% (inactive) | 115% (inactive) and 110% (inactive) | 96.2% (inactive) and 94.3% (inactive) | 98.8% (inactive) and 96.2% (inactive) | 106% (inactive) and 102% (inactive) |  |  | 106% (inactive) and 108% (inactive) |
| CCCCCC(C)c1ccc(O)c(C)c1 (centres undefined) | 108% (inactive) |  | 83.5% (inactive) | 107% (inactive) | 101% (inactive) | 103% (inactive) |  | 93% (inactive) | 94.3% (inactive) |  | 102% (inactive) | 95.5% (inactive) | 106% (inactive) | 117% (inactive) | 105% (inactive) | 105% (inactive) | 81.9% (inactive) | 102% (inactive) |  |
| NNc1c2ccccc2nc2ccccc12 | 58.3% (inactive) | 52.2% (inactive) | 61.4% (inactive) | 45.4% (inactive) | 46.7% (inactive) |  | 37.7% (inactive) | 29% (inactive) | 21.1% (inactive) | 34.7% (inactive) |  | 34.4% (inactive) | 63.5% (inactive) | 55% (inactive) | 51.4% (inactive) |  |  |  | 102% (inactive) |
| O=C(/C=C/c1cccnc1)c1ccccc1 | 103% (inactive) | 100% (inactive) | 84.1% (inactive) | 93.9% (inactive) | 79.8% (inactive) |  | 41.3% (inactive) | 82.3% (inactive) | 14.5% (inactive) | 54.1% (inactive) |  | 91.7% (inactive) | 103% (inactive) | 96.5% (inactive) | 85.8% (inactive) |  |  | 86% (inactive) | 91.3% (inactive) |
| Cc1cc(NS(=O)(=O)c2ccc(N=Nc3cc(N=Nc4ccc(S(=O)(=O)Nc5cc(C)nc(C)n5)cc4)c4c(NC(=O)C(Cl)Cl)cccc4c3OC(=O)C(Cl)Cl)cc2)nc(C)n1 (tested in a mixture with another compound) |  | 100% (inactive) and 101% (inactive) | 68.9% (inactive) and 72.2% (inactive) | 148% (inactive) and 150% (inactive) | 89.5% (inactive) and 94.4% (inactive) | 96.7% (inactive) and 88.6% (inactive) | 95.3% (inactive) and 99.6% (inactive) | 102% (inactive) and 105% (inactive) | 103% (inactive) and 69% (inactive) | 114% (inactive) and 101% (inactive) |  | 101% (inactive) and 94.3% (inactive) | 103% (inactive) and 105% (inactive) | 104% (inactive) | 114% (inactive) and 93.3% (inactive) | 111% (inactive) and 128% (inactive) | 116% (inactive) and 101% (inactive) | 107% (inactive) and 104% (inactive) | 122% (inactive) |
| CCO/C=C1\SC(=S)N(c2cccc(O)c2)C1=O |  | 98.1% (inactive) | 79.5% (inactive) | 88.3% (inactive) | 102% (inactive) | 98.9% (inactive) |  | 96.7% (inactive) | 85% (inactive) | 94.6% (inactive) | 99.4% (inactive) | 93.8% (inactive) | 91.9% (inactive) | 99.2% (inactive) | 102% (inactive) | 108% (inactive) |  |  |  |
| C[n+]1c2cc(N)ccc2cc2ccc(N)cc21 | -23.9% (active) and 5.67% (active) and -26.5% (active) |  |  |  | 6.76% (active) [middle of 4 runs] | -22.5% (active) and 9.14% (active) | 17.7% (inactive) [middle of 4 runs] | 9.49% (active) [middle of 4 runs] | 5.82% (active) and 0.679% (active) and -0.456% (active) |  |  |  | 3.68% (active) [middle of 4 runs] | 16.7% (inactive) and 36.3% (inactive) and 12.2% (inactive) |  |  |  |  |  |
| Clc1cc(Cl)c(Cl)nn1 | 115% (inactive) | 98% (inactive) | 106% (inactive) | 146% (inactive) | 113% (inactive) | 109% (inactive) | 88.7% (inactive) |  | 72% (inactive) | 75.6% (inactive) | 94.1% (inactive) | 109% (inactive) | 95.2% (inactive) | 107% (inactive) | 114% (inactive) | 101% (inactive) |  |  |  |
| O=C1C=C(O)c2ccccc2C1=O.[Ag] |  | 103% (inactive) | 82.9% (inactive) | 157% (inactive) | 95.2% (inactive) | 94.4% (inactive) | 101% (inactive) | 105% (inactive) | 103% (inactive) | 104% (inactive) |  | 95.4% (inactive) | 137% (inactive) | 105% (inactive) | 117% (inactive) | 96.7% (inactive) | 93.3% (inactive) |  |  |
